According to PubChem BioAssay (NCI):
This is part of a sample that, as a whole, favours compounds with a hit. Of some 79,000 tested, about 15% had one in any assay. Values without a mark were called inactive. The source made the active and inactive calls. Cut-off read from the data, not from the text of the source: active = growth inhibition above about 70%; inactive = the rest.

Assays:
[1] = NCI Yeast Anticancer Drug Screen. Data for the rad50 strain (AID 155);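 note: 0% = growth of vehicle-only cultures of the same strain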; details: S. cerevisiae rad50 strain growth inhibition, hits give high values
Procedure, shortened: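 Cells are treated with compound, grown, and their growth is then scored against vehicle-only cultures of the same repair-deficient yeast strain.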

[2] = NCI Yeast Anticancer Drug Screen. Data for the mec2-1 strain (AID 157); details: S. cerevisiae mec2-1 strain, hits give high values
Procedure, shortened: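 Mutant yeast (mec2-1) grown with compound; growth inhibition relative to vehicle control reported.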

[3] = NCI Yeast Anticancer Drug Screen. Data for the sgs1 mgt1 strain (AID 161);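 note: 0% = growth of cultures given vehicle only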; details: S. cerevisiae sgs1 mgt1 strain, hits give high values
Procedure, shortened: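 Compounds are added to genetically altered yeast, and growth is compared with cultures given vehicle alone to give percent inhibition.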

[4] = NCI Yeast Anticancer Drug Screen. Data for the cln2 rad14 strain (AID 165);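 note: 0% = growth equal to vehicle treated cultures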; details: S. cerevisiae cln2 rad14 strain, hits give high values
Procedure, shortened: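 Readout is yeast growth inhibition versus vehicle-treated controls, using a strain with cln2 and rad14 alterations exposed to compound.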

[5] = NCI Yeast Anticancer Drug Screen. Data for the bub3 strain (AID 167); details: S. cerevisiae bub3 mutant strain, hits give high values
Procedure, shortened: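 Part of a panel of yeast mutants defective in DNA damage repair or cell cycle regulation. Each strain is grown with compound, and inhibition is calculated relative to solvent-treated cultures.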

[6] = NCI Yeast Anticancer Drug Screen. Data for the mlh1 rad18 strain (AID 175); details: S. cerevisiae mlh1 rad18 strain growth inhibition, hits give high values
Procedure, shortened: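 Genetically defined yeast (DNA repair-deficient) exposed to compounds; growth inhibition determined relative to vehicle.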

[7] = at 5.0 µM (retest, dose inferred, filed as 0.5)
[8] = at 50.0 µM (retest, dose inferred, filed as 5.0)

`O=C1CCC(Cc2ccccc2Br)C(=O)N1` (stereo not given) showed a growth inhibition [1, 7] of -5%, a growth inhibition [1, 8] of 10% and a growth inhibition ([1]; at 50.0 µM) of -10.8%. The growth inhibition [2, 7] was -1%, the growth inhibition [2, 8] was 6% and the growth inhibition ([2]; at 50.0 µM) was 36%. The growth inhibition [3, 7] was 11%, the growth inhibition [3, 8] was 92% (active) and the growth inhibition ([3]; at 50.0 µM) was 97.2% (active). The growth inhibition [4, 7] was -4%, the growth inhibition [4, 8] was 8% and the growth inhibition ([4]; at 50.0 µM) was -39.2%. It also gave a growth inhibition [5, 7] of -4%, a growth inhibition [5, 8] of 6% and a growth inhibition ([5]; at 50.0 µM) of -45.5%. For the same compound, the growth inhibition [6, 7] was -7%, the growth inhibition [6, 8] was 6% and the growth inhibition ([6]; at 50.0 µM) was 6.35%.

In the case of `COc1cc(C2c3cc4c(cc3OC(NNc3ccccc3)C2C)OCO4)cc(OC)c1O` (stereo not given), the growth inhibition [1, 7] is reported as -5%, the growth inhibition [1, 8] is reported as 97% (active) and the growth inhibition ([1]; at 50.0 µM) is reported as 98.2% (active). For the same compound, the growth inhibition [2, 7] was -15%, the growth inhibition [2, 8] was 98% (active) and the growth inhibition ([2]; at 50.0 µM) was 98.7% (active). The growth inhibition [3, 7] was -13%, the growth inhibition [3, 8] was 99% (active) and the growth inhibition ([3]; at 50.0 µM) was 98.4% (active). The growth inhibition [4, 7] was -5%, the growth inhibition [4, 8] was 96% (active) and the growth inhibition ([4]; at 50.0 µM) was 98.6% (active). For the same compound, the growth inhibition [5, 7] was -7%, the growth inhibition [5, 8] was 97% (active) and the growth inhibition ([5]; at 50.0 µM) was 98.7% (active). For the same compound, the growth inhibition [6, 7] was -11%, the growth inhibition [6, 8] was 97% (active) and the growth inhibition ([6]; at 50.0 µM) was 98.3% (active).

For `N#CS/C(Cl)=C(/C(Cl)=C(Cl)Cl)[N+](=O)[O-]`, the growth inhibition [1, 7] was 5%, the growth inhibition [1, 8] was 99% (active) and the growth inhibition ([1]; at 50.0 µM) was 84.8% (active). For the same compound, the growth inhibition [2, 7] was 18%, the growth inhibition [2, 8] was 99% (active) and the growth inhibition ([2]; at 50.0 µM) was 70.7% (active). The growth inhibition [3, 7] was -3%, the growth inhibition [3, 8] was 98% (active) and the growth inhibition ([3]; at 50.0 µM) was 87.4% (active). The growth inhibition [4, 7] was -5%, the growth inhibition [4, 8] was 98% (active) and the growth inhibition ([4]; at 50.0 µM) was 48.6%. The growth inhibition [5, 7] was -21%, the growth inhibition [5, 8] was 99% (active) and the growth inhibition ([5]; at 50.0 µM) was 85.7% (active). For the same compound, the growth inhibition [6, 7] was -15%, the growth inhibition [6, 8] was 99% (active) and the growth inhibition ([6]; at 50.0 µM) was 81.2% (active).

For `N=Nc1c(OC(=O)Nc2cccc(Cl)c2)[nH]c2ccccc12`, the growth inhibition [1, 7] was 36%, the growth inhibition [1, 8] was 99% (active) and the growth inhibition ([1]; at 50.0 µM) was 98.7% (active). For the same compound, the growth inhibition [2, 7] was 14%, the growth inhibition [2, 8] was 99% (active) and the growth inhibition ([2]; at 50.0 µM) was 98.8% (active). For the same compound, the growth inhibition [3, 7] was 28%, the growth inhibition [3, 8] was 99% (active) and the growth inhibition ([3]; at 50.0 µM) was 99% (active). The growth inhibition [4, 7] was 15%, the growth inhibition [4, 8] was 99% (active) and the growth inhibition ([4]; at 50.0 µM) was 98.2% (active). For the same compound, the growth inhibition [5, 7] was 1%, the growth inhibition [5, 8] was 99% (active) and the growth inhibition ([5]; at 50.0 µM) was 98.4% (active). The growth inhibition [6, 7] was 33%, the growth inhibition [6, 8] was 99% (active) and the growth inhibition ([6]; at 50.0 µM) was 99.1% (active).

Compound `CCCN(CCC)C(=O)CCC(C)=O` has a growth inhibition [1, 7] of 0%, a growth inhibition [1, 8] of -3% and a growth inhibition ([1]; at 50.0 µM) of -13.8%. The growth inhibition [2, 7] was 1%, the growth inhibition [2, 8] was 2% and the growth inhibition ([2]; at 50.0 µM) was -7.5%. It also gave a growth inhibition [3, 7] of 1%, a growth inhibition [3, 8] of -1% and a growth inhibition ([3]; at 50.0 µM) of -23.8%. The growth inhibition [4, 7] was -7%, the growth inhibition [4, 8] was 3% and the growth inhibition ([4]; at 50.0 µM) was 41.5%. The growth inhibition [5, 7] was -1%, the growth inhibition [5, 8] was -3% and the growth inhibition ([5]; at 50.0 µM) was -18.4%. The growth inhibition [6, 7] was 1%, the growth inhibition [6, 8] was -3% and the growth inhibition ([6]; at 50.0 µM) was 17.1%.
